# Test results published in PubChem BioAssay (NCI).
# Compounds without any hit were thinned out: in the full panel of roughly 79,000, 15% have a hit. Values without a mark were called inactive. The source made the active and inactive calls. No stated cut-off is given here; in the data, active means growth inhibition above about 70%; inactive means the rest.
# How the values were obtained:
# [1] = NCI Yeast Anticancer Drug Screen. Data for the rad52 strain (AID 147);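 further: 0% = growth of vehicle-treated control cultures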; conditions: S. cerevisiae rad52 mutant growth inhibition, active compounds read high
# Outline: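 Here a repair-compromised yeast strain receives each compound; its growth is then quantified and normalised to vehicle-only controls.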
# [2] = NCI Yeast Anticancer Drug Screen. Data for the wt1 strain (AID 149);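 further: 0% = growth of vehicle-treated wt1 cultures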; conditions: S. cerevisiae wt1 strain (SPY 50644) growth inhibition, active compounds read high
# Outline: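 Measured: growth of wt1 yeast under compound versus vehicle treatment, reported as inhibition.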
# [3] = NCI Yeast Anticancer Drug Screen. Data for the rad50EPP+ strain (AID 151);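 further: 0% = growth of vehicle-treated control cultures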; conditions: S. cerevisiae rad50 mutant strain, active compounds read high
# Outline: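 Read-out is yeast growth inhibition relative to vehicle; cells used were the rad50EPP+ strain.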
# [4] = NCI Yeast Anticancer Drug Screen. Data for the mgt1 strain (AID 153); conditions: S. cerevisiae mgt1 mutant growth inhibition, active compounds read high
# Outline: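 Measured: inhibition of mgt1 yeast growth by compound, normalized to vehicle-treated cultures.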
# [5] = NCI Yeast Anticancer Drug Screen. Data for the rad50 strain (AID 155);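 further: 0% = growth of vehicle-only cultures of the same strain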; conditions: S. cerevisiae rad50 strain growth inhibition, active compounds read high
# Outline: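 Growth of the mutant yeast was measured after compound exposure and referenced to vehicle-treated cultures.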
# [6] = NCI Yeast Anticancer Drug Screen. Data for the mec2-1 strain (AID 157); conditions: S. cerevisiae mec2-1 strain, active compounds read high
# Outline: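 Using mec2-1 yeast: add compound, measure growth, express inhibition versus vehicle-treated cultures.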
# [7] = NCI Yeast Anticancer Drug Screen. Data for the rad14 strain (AID 159);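 further: 0% = growth of vehicle-treated control cultures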; conditions: S. cerevisiae rad14 strain growth inhibition, active compounds read high
# Outline: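 Here, inhibition of yeast growth was measured after compound exposure, using a strain with a genetic defect in DNA damage repair and vehicle-treated cultures as the reference.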
# [8] = NCI Yeast Anticancer Drug Screen. Data for the sgs1 mgt1 strain (AID 161);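 further: 0% = growth of cultures given vehicle only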; conditions: S. cerevisiae sgs1 mgt1 strain, active compounds read high
# Outline: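 Compounds are added to genetically altered yeast, and growth is compared with cultures given vehicle alone to give percent inhibition.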
# [9] = NCI Yeast Anticancer Drug Screen. Data for the CLN2oe strain (AID 163);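 further: 0% = growth of vehicle-only control cultures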; conditions: S. cerevisiae CLN2oe strain, active compounds read high
# Outline: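 Whole-cell yeast growth assay. A strain engineered for altered cell-cycle control received compound, and inhibition relative to vehicle-treated cultures was recorded.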
# [10] = NCI Yeast Anticancer Drug Screen. Data for the cln2 rad14 strain (AID 165);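 further: 0% = growth equal to vehicle treated cultures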; conditions: S. cerevisiae cln2 rad14 strain, active compounds read high
# Outline: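 Yeast strain cln2 rad14, bearing defects in cell cycle control and DNA repair, serves as the test system; values reflect growth inhibition compared with vehicle.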
# [11] = NCI Yeast Anticancer Drug Screen. Data for the bub3 strain (AID 167); conditions: S. cerevisiae bub3 mutant strain, active compounds read high
# Outline: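 Whole-cell yeast assay. The mutant strain was incubated with compounds, and growth inhibition was determined by comparison with vehicle-treated cells.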
# [12] = NCI Yeast Anticancer Drug Screen. Data for the wt2 strain (AID 169);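 further: 0% = growth of vehicle-treated yeast cultures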; conditions: S. cerevisiae wt2 strain growth inhibition, active compounds read high
# Outline: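 Treated yeast vs. vehicle-treated yeast: growth inhibition determined.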
# [13] = NCI Yeast Anticancer Drug Screen. Data for the mlh1 strain (AID 171);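 further: 0% = growth of vehicle-treated control cultures of the same strain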; conditions: S. cerevisiae mlh1 strain growth inhibition, active compounds read high
# Outline: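 A yeast strain with a defined genetic lesion serves as the test organism. Cultures receive compound or vehicle, and growth is measured.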
# [14] = NCI Yeast Anticancer Drug Screen. Data for the sgs1 strain (AID 173);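 further: 0% = growth of vehicle-only control cultures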; conditions: S. cerevisiae sgs1 mutant, active compounds read high
# Outline: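 A genetically defined yeast mutant is incubated with the test compound, and its growth is compared to that of the same strain given vehicle.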
# [15] = NCI Yeast Anticancer Drug Screen. Data for the mlh1 rad18 strain (AID 175); conditions: S. cerevisiae mlh1 rad18 strain growth inhibition, active compounds read high
# Outline: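 Steps: expose repair-defective yeast to compound; measure growth; express inhibition against vehicle-treated controls.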
# [16] = NCI Yeast Anticancer Drug Screen. Data for the rad18 strain (AID 177); conditions: S. cerevisiae rad18 mutant growth inhibition, active compounds read high
# Outline: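 Measured value is growth inhibition of a yeast strain bearing a DNA repair alteration, referenced to vehicle-treated cells.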
# [17] = at 5.0 µM (retest, dose inferred, filed as 0.5)
# [18] = at 50.0 µM (retest, dose inferred, filed as 5.0)
smiles,measurement,setting,value
O=c1oc2ccccc2c(O)c1C(c1ccc2ccccc2c1)c1c(O)c2ccccc2oc1=O,growth inhibition,[1]; at 1.2 µM,-8%
same,growth inhibition,[1]; at 3.7 µM,12%
same,growth inhibition,[1]; at 11.0 µM,21%
same,growth inhibition,[1]; at 33.0 µM,64%
same,growth inhibition,[1]; at 100.0 µM,97% (active)
same,growth inhibition,[2]; at 1.2 µM,-10%
same,growth inhibition,[2]; at 3.7 µM,4%
same,growth inhibition,[2]; at 11.0 µM,1%
same,growth inhibition,[2]; at 33.0 µM,50%
same,growth inhibition,[2]; at 100.0 µM,98% (active)
same,growth inhibition,[3]; at 1.2 µM,6%
same,growth inhibition,[3]; at 3.7 µM,41%
same,growth inhibition,[3]; at 11.0 µM,51%
same,growth inhibition,[3]; at 33.0 µM,50%
same,growth inhibition,[3]; at 100.0 µM,46%
same,growth inhibition,[4]; at 1.2 µM,17%
same,growth inhibition,[4]; at 3.7 µM,17%
same,growth inhibition,[4]; at 11.0 µM,33%
same,growth inhibition,[4]; at 33.0 µM,83% (active)
same,growth inhibition,[4]; at 100.0 µM,98% (active)
same,growth inhibition,[5]; at 1.2 µM,12%
same,growth inhibition,[5]; at 3.7 µM,10%
same,growth inhibition,[5]; [17],47%
same,growth inhibition,[5]; at 11.0 µM,17%
same,growth inhibition,[5]; at 33.0 µM,58%
same,growth inhibition,[5]; [18],93% (active)
same,growth inhibition,[5]; at 50.0 µM,73.7% (active)
same,growth inhibition,[5]; at 100.0 µM,97% (active)
same,growth inhibition,[6]; at 1.2 µM,10%
same,growth inhibition,[6]; at 3.7 µM,15%
same,growth inhibition,[6]; [17],17%
same,growth inhibition,[6]; at 11.0 µM,31%
same,growth inhibition,[6]; at 33.0 µM,76% (active)
same,growth inhibition,[6]; [18],78% (active)
same,growth inhibition,[6]; at 50.0 µM,86.5% (active)
same,growth inhibition,[6]; at 100.0 µM,98% (active)
same,growth inhibition,[7]; at 1.2 µM,12%
same,growth inhibition,[7]; at 3.7 µM,21%
same,growth inhibition,[7]; at 11.0 µM,26%
same,growth inhibition,[7]; at 33.0 µM,66%
same,growth inhibition,[7]; at 100.0 µM,99% (active)
same,growth inhibition,[8]; [17],-24%
same,growth inhibition,[8]; [18],92% (active)
same,growth inhibition,[8]; at 50.0 µM,46.1%
same,growth inhibition,[9]; at 1.2 µM,7%
same,growth inhibition,[9]; at 3.7 µM,21%
same,growth inhibition,[9]; at 11.0 µM,27%
same,growth inhibition,[9]; at 33.0 µM,78% (active)
same,growth inhibition,[9]; at 100.0 µM,97% (active)
same,growth inhibition,[10]; [17],19%
same,growth inhibition,[10]; [18],96% (active)
same,growth inhibition,[10]; at 50.0 µM,40.2%
same,growth inhibition,[11]; at 1.2 µM,8%
same,growth inhibition,[11]; at 3.7 µM,-8%
same,growth inhibition,[11]; [17],10%
same,growth inhibition,[11]; at 11.0 µM,22%
same,growth inhibition,[11]; at 33.0 µM,55%
same,growth inhibition,[11]; [18],93% (active)
same,growth inhibition,[11]; at 50.0 µM,28.4%
same,growth inhibition,[11]; at 100.0 µM,97% (active)
same,growth inhibition,[12]; at 1.2 µM,-25%
same,growth inhibition,[12]; at 3.7 µM,-21%
same,growth inhibition,[12]; at 11.0 µM,38%
same,growth inhibition,[12]; at 33.0 µM,97% (active)
same,growth inhibition,[12]; at 100.0 µM,94% (active)
same,growth inhibition,[13]; at 1.2 µM,-1%
same,growth inhibition,[13]; at 3.7 µM,20%
same,growth inhibition,[13]; at 11.0 µM,33%
same,growth inhibition,[13]; at 33.0 µM,75% (active)
same,growth inhibition,[13]; at 100.0 µM,99% (active)
same,growth inhibition,[14]; at 1.2 µM,27%
same,growth inhibition,[14]; at 3.7 µM,30%
same,growth inhibition,[14]; at 11.0 µM,36%
same,growth inhibition,[14]; at 33.0 µM,73% (active)
same,growth inhibition,[14]; at 100.0 µM,98% (active)
same,growth inhibition,[15]; [17],12%
same,growth inhibition,[15]; [18],40%
same,growth inhibition,[15]; at 50.0 µM,80% (active)
same,growth inhibition,[16]; at 1.2 µM,10%
same,growth inhibition,[16]; at 3.7 µM,7%
same,growth inhibition,[16]; at 11.0 µM,33%
same,growth inhibition,[16]; at 33.0 µM,55%
same,growth inhibition,[16]; at 100.0 µM,98% (active)
